Our source for the growth values is PubChem BioAssay (NCI).

The panel holds about 83,000 compounds, 20% with a hit somewhere; the sample as a whole holds those more often.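 Testing used 96-well plates and a 48-hour single-concentration exposure. Example: -40 means 40% of the starting cells died.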 Active and inactive are the calls of the source. The calls were made as follows: active = growth percent below 10; inactive = the rest.

The first assay deals with UACC-62 melanoma. Briefly: NCI-60 one-dose screen, 48 h (100 = growth as untreated, 0 = no growth, -100 = all killed). The settings on record: 10 µM unless noted.
Regarding `COc1ccc(/C=C/C(=O)c2cc3c(N)c(C(=O)Nc4cccc5ccccc45)sc3nc2C)cc1`, the growth was 21.3% (inactive). The same measure, in the same setting: under `Nc1ncnc2c1c(-c1cccc(Cl)c1)nn2CC(=O)N1CCOCC1` stands 93.7% (inactive); under `CC(=O)O[C@H]1CC2CCC3C(CC[C@@]4(C)C3C[C@H]([N+]3(C)CCCCC3)[C@@H]4OC(C)=O)[C@@]2(C)C[C@@H]1N1CCCCC1` (some centres undefined), 92.6% (inactive).

For the compound `c1ccc(Cn2cc3c(c2)-c2oncc2CC3)cc1`, the growth is 23.6% (inactive).

The next assay relates to LOX IMVI melanoma. The description is as above. The conditions noted are these: 10 µM unless noted.
Consider `O=C1C(Cl)=C(NCCCCCCNC2=C(Cl)C(=O)c3ccccc3C2=O)C(=O)c2ccccc21`, for which the growth is 36.3% (inactive). For the compound `CCCC/C=C/[C@@H]1C[C@H]1CCO`, the growth is 98.2% (inactive). Still for that read-out and setting: under `C=C(C)[C@@H]1CC[C@]2(CO)CC[C@]3(C)[C@H](CC[C@@H]4[C@@]5(C)CC[C@H](NCO)C(C)(C)[C@@H]5CC[C@]43C)[C@@H]12` stands -99.8% (active). In the case of `Cc1cccc(/C=C/c2c(C(=O)/C=C/c3ccccc3)c(C)nc3ccccc23)c1`, the growth is -86.1% (active). The same measure, in the same setting: under `Cc1ccc(-c2nc(N3CCCNCC3)c3oc(-c4ccc(C)cc4)nc3n2)cc1` stands -79.3% (active); under `Cc1sc2nc(NCCc3c[nH]c4ccc(Cl)cc34)[nH]c(=O)c2c1C`, 26.5% (inactive); under `COc1ccc(OC)c(Nc2nnc(-c3ccc(O)c(OC)c3)o2)c1`, 43.3% (inactive). Same read-out and setting: to `COc1ccccc1NC(=O)N=Nc1c(O)[nH]c2ccccc12` belongs 98.2% (inactive); to `Nc1nc2ccccc2c2c1S(=O)(=O)c1ccc(Cl)cc1C2=O`, 8.26% (active). The same measure, in the same setting: to `Nc1n[nH]c2cccc(C#Cc3cccc(C(=O)Nc4cc(C(F)(F)F)cc(C(F)(F)F)c4)c3)c12` belongs 41.2% (inactive). Turning to `CS(=O)(=O)Nc1cc(-c2ccc3ncnc(Nc4ccc5c(cnn5Cc5ccc(F)cc5)c4)c3c2)cnc1Cl`, the growth was 18.3% (inactive). `Fc1cc2c(cc1Cl)N(c1ncnc3ccc(-c4ccc5n[nH]nc5c4)cc13)CC2`: the growth is 86% (inactive).

Turning to `CCN1C(=S)N(c2ccccc2)C2NC(=S)N(/N=C/C=C/c3ccccc3OC)C21` (centres undefined), the growth was 15.4% (inactive).

For the compound `O=c1c2cccc3c(N4CCCC4)ccc(c32)c2nc3ccccc3n12`, the growth was 51.7% (inactive).

Regarding `OB1OCc2cc(/C=C/c3cccc(C(F)(F)F)c3)ccc21`, the growth is -72.5% (active).

Turning to `O=C(/C=C/c1ccccc1)Nc1ncc(Cc2ccccc2Cl)s1`, the growth was 21.3% (inactive). On the same count and under the same terms, to `CN(C)CCNC(=O)c1ccc(-c2nc3ccc4[nH]ncc4c3c3c2C2CCC3C2)cc1` (centres undefined) belongs 26.2% (inactive); to `COC12C=C/C(=C(/C(=O)OCc3ccncc3)C(=O)CCCCCCCCC3(OC)C=C/C(=C(/C(=O)OCc4ccncc4)C(=O)CCCCCCCC1)O3)O2`, -63.9% (active). On the same count and under the same terms, to `O=C(/C=C/c1cccc(Cl)c1)c1cccc(OCCCOc2cccc(C(=O)/C=C/c3cccc(Cl)c3)c2)c1` belongs 63.5% (inactive); to `CCn1c(SCC(=O)N/N=C(\C)c2ccc(Cl)cc2)nc2c1c(=O)n(C)c(=O)n2C`, 94.6% (inactive).

Take `Cc1ccc(C[P+](c2ccccc2)(c2ccccc2)c2ccccc2)cc1`: the growth is 15.4% (inactive). With `Clc1ccc2c(NC3CCC(N4CCOCC4)CC3)ccnc2c1` (centres undefined), the growth is 68.6% (inactive).

Take `Cc1ccc(C2=Nc3c(N)ncnc3NC(c3cccc(Nc4ccnc5cc(C(F)(F)F)ccc45)c3)C2)cc1` (centres undefined): the growth was 26.7% (inactive). Still for that read-out and setting: under `COc1ccc(-c2noc(C(=O)O)c2-c2cc(OC)c(OC)c(OC)c2)cc1` stands 35.2% (inactive); under `CCOC(=O)c1nn(-c2ccc(S(N)(=O)=O)cc2)c2nc(C)cc(=O)n12`, 96.2% (inactive).

With `CCSC(SCC)c1ccc(Cl)cc1`, the growth is 95.9% (inactive). Still for that read-out and setting: under `CSc1nc2ccccc2cc1/C=C1/C=C(c2ccccc2)NC1=O` stands 74.4% (inactive). On the same count and under the same terms, to `COC1/C=C/OC2(C)Oc3c(C)c(O)c4c(O)c(c(/C=N/Nc5ccc([N+](=O)[O-])cc5[N+](=O)[O-])c(O)c4c3C2=O)NC(=O)C(C)=C/C=C/C(C)C(O)C(C)C(O)C(C)C(OC(C)=O)C1C` (centres undefined) belongs -56.9% (active); to `O=C1C(Cl)=C(Nc2ccc(S(=O)(=O)N3CCOCC3)cc2)C(=O)c2ccccc21`, 35.3% (inactive). The same measure, in the same setting: under `c1csc(-c2ccc(CNc3c4ccccc4nc4ccccc34)cc2)c1` stands -90.7% (active).

As for `Nc1ncc(-c2ccc3ncnc(Nc4cccc(Cl)c4)c3c2)cn1`, the growth is 44.8% (inactive). On the same count and under the same terms, to `CCOC(=O)C#Cc1c(C(=O)OCC)nnn1Cc1ccc([N+](=O)[O-])cc1` belongs -0.0172% (active); to `O=C(CSc1nc2ccc([N+](=O)[O-])cc2[nH]1)Nc1ccc([N+](=O)[O-])cc1`, 23.5% (inactive).

Regarding `CC(C)(Sc1cc(C(C)(C)C)c(OC(=O)CCCC(=O)O)c(C(C)(C)C)c1)Sc1cc(C(C)(C)C)c(OC(=O)CCCC(=O)O)c(C(C)(C)C)c1`, the growth was 27.1% (inactive).

Take `O=C(N(c1ccccc1)c1ccccc1)n1cc(I)c2nc(Cl)nc(Cl)c21`: the growth was 31.1% (inactive).

For `NC(=O)CSc1oc(-c2ccccc2)nc1S(=O)(=O)c1ccc(Br)cc1`, the growth is 94.3% (inactive). The same measure, in the same setting: under `COc1ccc(/C=C/C(=O)c2cc3c(N)c(C(=O)Nc4cccc5ccccc45)sc3nc2C)cc1` stands 60.1% (inactive). The same measure, in the same setting: under `Nc1ncnc2c1c(-c1cccc(Cl)c1)nn2CC(=O)N1CCOCC1` stands 103% (inactive); under `CC(=O)O[C@H]1CC2CCC3C(CC[C@@]4(C)C3C[C@H]([N+]3(C)CCCCC3)[C@@H]4OC(C)=O)[C@@]2(C)C[C@@H]1N1CCCCC1` (some centres undefined), 95.2% (inactive). On the same count and under the same terms, under `c1ccc(Cn2cc3c(c2)-c2oncc2CC3)cc1` stands 45.5% (inactive).
